Results with a measured potency or affinity are listed apart. Activity calls are given as the source filed them.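 The calls were made as follows: active = signal drop whose fitted half-maximal concentration is at most twice the top valid dose, in every test run; inconclusive = mixed calls across runs, poor fit, or flat 30 to 70% inhibition; inactive = wrong direction, flat within 30%, or potency beyond limit.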

A short description of the assay: RMG-1 ovarian cancer cell viability loss – cherry-pick, dose response (AID 687029).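 Also: cells exposed to compound for 96 hours.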 As to conditions: RMG-1 viability, CellTiterGlo ATP luminescence, 96 h; series mostly up to 35 µM. A general note: Cellular ATP, detected with luciferase, serves as a proxy for viable cell number.
Regarding `CC(=NNC(=S)N1CCN(C2CCCCCC2)CC1)c1ccccn1`, the compound was classed as inactive.
In the case of `Cc1[nH]c2ccccc2c(=O)c1C(=O)/C=C/c1ccccc1`, the result was inactive.
Regarding `CCOCCCNC(=O)c1ccc2c(c1)N=C(CC)c1cc(Br)ccc1S2`, the outcome was inactive.
Then `C[C@H]1CCCCO[C@H](CN(C)C(=O)Nc2ccc(C(F)(F)F)cc2)[C@@H](C)CN([C@@H](C)CO)C(=O)c2cc(NS(=O)(=O)c3ccc(Cl)cc3)ccc2O1`, with “inactive”; and `CN(C)CCNc1ccc(CO)c2sc3ccc(O)cc3c(=O)c12`, with “inactive”.
As to `COc1ccccc1-n1cc([C@@H]2C[C@H]3CN(c4ccccc4)C(=O)[C@]34CCCN24)cn1`, the compound was classed as inactive.
`N#CC1(NC(=O)Cn2ncc(Cl)c(Cl)c2=O)CCCCC1`: the result was inactive.
As for `Cc1ccc(C(=O)c2cc([N+](=O)[O-])ccc2N2CCCCC2)cc1`, the outcome was inactive.
Regarding `CC(=O)N1CCc2c(sc(NC(=O)c3ccc([N+](=O)[O-])o3)c2C#N)C1`, the compound was called inactive.
On to `COc1cccc2c1C(=O)c1c(O)c3c(c(O)c1C2=O)CC(O)(C(C)=O)CC3OC1CC(N(C)C)C(O)C(C)O1` (stereo not given), for which the call was inactive.
`C[C@H]1CCCCO[C@H](CN(C)C(=O)Nc2ccc(C(F)(F)F)cc2)[C@@H](C)CN([C@@H](C)CO)C(=O)c2cc(NC(=O)Nc3ccc(F)cc3)ccc2O1`: the result was inactive.
For `COc1ccccc1NS(=O)(=O)c1cccc(C(=O)N/N=C/c2ccc([N+](=O)[O-])o2)c1`, the outcome was inactive.
Turning to `Cn1nnnc1Sc1ncnc2scc(-c3cccc(F)c3)c12`, the call was inactive.
The result for `Cn1cc(C2=C(c3ccc(Cl)cc3Cl)C(=O)NC2=O)c2ccccc21` reads “inactive”.
Regarding `CC(=O)Nc1cc(-c2cccc(C(=O)NCCN(C)C)c2)cn2c(-c3cccc(C(F)(F)F)c3)cnc12`, the call was inactive.
In the case of `COc1ccc(OC)c(-c2nnc3n2N=C(c2ccc(OC)c(OC4CCOC4)c2)CS3)c1` (stereo not given), the call was inactive.
Consider `Cc1cc(NC(=O)c2ccc([N+](=O)[O-])o2)ccc1NC(=O)c1ccco1`, for which the call was inactive.
Then `CCOC(=O)c1cnc2ccc(C(=O)OC)cc2c1Nc1ccc(C(=O)O)cc1`, with “inactive”.
As to `CC(C)C(=O)N1CCN(c2ccc(NC(=O)c3ccc([N+](=O)[O-])o3)cc2)CC1`, the result was inactive.
On to `CS(=O)(=O)c1ncc(Cl)c(C(=O)Nc2ccc3ccccc3c2)n1`, for which the result was inactive.
Turning to `COc1cc(/C=C2\COC/C(=C\c3cc(OC)c(OC)c(OC)c3)C2=O)cc(OC)c1OC`, the call was inactive.
As to `Oc1ccc2ccccc2c1N=Nc1nccs1`, the compound was called inactive.
Consider `Cc1cccc(C)c1NS(=O)(=O)c1ccc(-c2cnc(C3CC3)o2)cc1`, for which the outcome was inactive.
On to `O=C(Nc1ccc([N+](=O)[O-])cc1)Nc1nc(-c2ccc(Cl)s2)cs1`, for which the compound was called inactive.
Turning to `CC(C)(C)OC(=O)NCCCC[C@H](NC(=O)c1[nH]cnc1C(=O)N[C@@H](Cc1ccccc1)C(=O)OC(C)(C)C)C(=O)OC(C)(C)C`, the result was inactive.
As for `O=C(NCCN1C(=O)S/C(=C\c2ccc(OC(F)F)cc2)C1=O)c1cnccn1`, the result was inactive.
Regarding `Oc1ccc(N=Nc2ccccc2C(F)(F)F)c2cccnc12`, the outcome was inactive.
The result for `Cc1cccc(C2(c3cccc(C)c3)CC2C(=O)Nc2ccc([N+](=O)[O-])cc2O)c1` (stereo not given) reads “inactive”; that for `CCN1CCN(Cc2ccc(NC(=O)c3cc(NC(=O)C(=O)c4c[nH]c5ccccc45)cc(OC)c3)cc2C(F)(F)F)CC1`, “inactive”.
The result for `CCOc1ccccc1C1C2=C(COC2=O)Nc2cc3c(cc21)OCO3` (stereo not given) reads “inactive”; that for `C=C1C(=O)[C@]23C[C@H]1CCC2[C@]1(C)CCC[C@@](C)(C(=O)O)C1C[C@@H]3O` (stereo not given in full), “inactive”.
As to `Cc1ccc(S(=O)(=O)N(C)C[C@@H]2Oc3ccc(NC(=O)Nc4ccc(C(F)(F)F)cc4)cc3CC(=O)N([C@H](C)CO)C[C@@H]2C)cc1`, the result was inactive.
For `COc1c(C=O)c2c(c(OC)c1OC)-c1ccc(OC)c(=O)cc1C(NC(C)=O)CC2` (stereo not given), the compound was classed as inactive.
The result for `Cn1nnnc1Sc1ncnc2scc(-c3cccc4c3sc3ccccc34)c12` reads “inactive”; that for `CCC(=O)OCCNc1cc(Sc2nccn2C)c2nonc2c1[N+](=O)[O-]`, “inactive”; that for `COc1cc(/C=N/NS(=O)(=O)c2ccc(C)cc2)ccc1OCc1ccc(C(=O)O)cc1`, “inactive”.
For the compound `Cc1ccc(S(=O)(=O)Nc2ccc3c(c2)C(=O)N([C@H](C)CO)C[C@H](C)[C@@H](CN(C)Cc2ccc(C(F)(F)F)cc2)OCCCC[C@H](C)O3)cc1`, the result was inactive.
The result for `CC(C)N1CCc2c(sc(NC(=O)c3ccc([N+](=O)[O-])o3)c2C(N)=O)C1` reads “inactive”; that for `CS(=O)(=O)Nc1ccc2c(c1)[C@@H]1C[C@@H](CC(=O)NCc3ccc(Oc4ccccc4)cc3)O[C@@H](CO)[C@@H]1O2`, “inactive”; that for `CC(=NNC(=S)N1CCC1)c1ccccn1`, “inactive”.

These data come from PubChem BioAssay.
